Source: PubChem BioAssay (National Center for Advancing Translational Sciences (NCATS))
Rows were chosen to be rich in hits. Some 11% of all compounds tested hit in one or more screens of this group.
PI5P4K alpha inh – qHTS for Inhibitors of phosphatidylinositol 5-phosphate 4-kinase (PI5P4K); Phosphatidylinositol 5-phosphate 4-kinase type-2 alpha (Homo sapiens), P48426; PI5P4Kalpha enzyme, ADP-Glo luminescence, 60 min; hits give low values; max response, %; 1.2% of 330,000 active; active = max response of -50% or lower; inconclusive = between -30% and -50%; inactive = -30% or higher; note: value at the top dose of about 77 µM; % is set by controls: 0 for no effect and ±100 for the full control effect
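Human PI5P4Kalpha with substrate in 0.038 M HEPES pH 7.4, 0.28 mM EGTA, 0.1% CHAPS, 5% DMSO; reaction started with 5 microM ATP (final), 60 min at room temperature. ADP formed read by ADP-Glo luminescence.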
JMJD2A Tudor – qHTS Assay for Inhibitors of JMJD2A-Tudor Domain; Lysine-specific demethylase 4A (Homo sapiens), O75164; AlphaScreen JMJD2A-Tudor / H3K4me3 peptide binding; Potency, µM (series often up to 114 µM), without a hit: at the highest dose activity change, negative = inhibition, most hits filed as inhibitors; 4.4% of 390,000 active; note: potency is the fitted concentration of half-maximal effect; % is set by controls: 0 for no effect and ±100 for the full control effect; nearly all actives have a fitted effect of over 50% in size
HP1b binding inh – HTS for Inhibitors of HP1-beta Chromodomain Interactions with Methylated Histone Tails | Potency, µM (titrated, usually from 114 µM), inactives show at the top dose activity change, negative = inhibition, usual class: inhibitors | AlphaScreen HP1-beta / biotin-H3K9me3 peptide binding | 0.56% of 390,000 active; note: potency is the fitted concentration of half-maximal effect; nearly all actives have a fitted effect of over 70% in size
Target sequence (P83916 whole entry, looked up): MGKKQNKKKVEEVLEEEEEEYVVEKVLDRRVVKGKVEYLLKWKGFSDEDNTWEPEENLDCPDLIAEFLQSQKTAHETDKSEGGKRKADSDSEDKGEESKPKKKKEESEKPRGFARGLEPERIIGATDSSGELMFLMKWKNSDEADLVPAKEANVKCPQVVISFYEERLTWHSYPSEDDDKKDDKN
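HP1-beta protein (50 nM final) preincubated 30 min at room temperature with biotinylated H3(1-18)K9me3 peptide (50 nM) in PBS pH 7.4, 0.01% Tween-20, then compound added for 30 min. AlphaScreen streptavidin donor/nickel chelate acceptor beads (10 ug/mL final), 30 min dark, luminescence read.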
L3MBTL1 inh – qHTS Assay for the Inhibitors of L3MBTL1 | Lethal(3)malignant brain tumor-like protein 1 (Homo sapiens), Q9Y468 | AlphaScreen L3MBTL1–H3K9me1 peptide binding | Potency, µM (highest dose often 57.1 µM), for the others: top-dose activity, negative = inhibition, usual class: inhibitors | 0.66% of 230,000 active | AID 485360, 2010; note: potency is the fitted concentration of half-maximal effect; % is set by controls: 0 for no effect and ±100 for the full control effect; nearly all actives have a fitted effect of over 60% in size
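AlphaScreen assay: L3MBTL1 (50 nM final) was preincubated 30 min at room temperature with biotinylated H3(1-15)K9me1 peptide (75 nM final), then 30 min with library compounds; streptavidin donor and nickel chelate acceptor beads (10 ug/mL final) added, 30 min dark.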
BAZ2B inh – qHTS Assay for Inhibitors of BAZ2B | Bromodomain adjacent to zinc finger domain protein 2B (Homo sapiens), Q9UIF8 | AlphaScreen BAZ2B-H3K14Ac peptide displacement | Potency, µM (titrated, usually from 114 µM), inactives show top-dose activity change, negative = inhibition, most hits filed as inhibitors | 4.4% of 360,000 active | AID 504333, 2011; note: potency is the fitted concentration of half-maximal effect; % is set by controls: 0 for no effect and ±100 for the full control effect; nearly all actives have a fitted effect of over 60% in size
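Complex of BAZ2B and biotin-H3K14Ac (50 nM apiece) forms over 30 min at RT, then faces library compounds up to 110 uM for another 30 min; AlphaScreen beads added, 20 min dark incubation, luminescence read.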
G9a inh – qHTS Assay for Inhibitors of Histone Lysine Methyltransferase G9a | AID 504332, 2011 | Histone-lysine N-methyltransferase EHMT2 (Homo sapiens), Q96KQ7 | Potency, µM (doses to about 102 µM), without a hit: top-dose activity, negative = inhibition, most hits filed as inhibitors | G9a H3K9 monomethylation, AlphaScreen, 2 h | 8.8% of 350,000 active; note: potency is the fitted concentration of half-maximal effect; % is set by controls: 0 for no effect and ±100 for the full control effect; nearly all actives have a fitted effect of over 75% in size
Target sequence (Q96KQ7 913-1193 limits assumed): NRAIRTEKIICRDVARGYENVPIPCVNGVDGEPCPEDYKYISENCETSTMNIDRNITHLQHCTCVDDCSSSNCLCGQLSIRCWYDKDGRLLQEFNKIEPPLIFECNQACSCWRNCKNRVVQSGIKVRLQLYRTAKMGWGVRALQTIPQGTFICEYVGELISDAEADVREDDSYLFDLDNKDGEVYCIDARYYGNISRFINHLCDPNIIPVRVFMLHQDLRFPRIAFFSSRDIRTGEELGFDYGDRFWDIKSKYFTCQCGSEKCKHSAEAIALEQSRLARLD
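G9a (20 nM) was preincubated 15 min with compound, then reacted 2 h at room temperature with 500 nM biotin-H3K9 peptide and 20 µM SAM. Monomethyl-H3K9 detected by AlphaScreen using anti-H3K9me1 antibody.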
The depositor's hits bear a star; ? = inconclusive; · = not tested or not shown; [ ] = another dose, or the depositor's remark. Unless noted, calls come from the whole dose curve; as a rule, active = well fitted inhibition curve with a large enough effect; inconclusive = small, poorly fitted or top-dose-only effect; inactive = no such curve, though single readings can be large or run the other way.

SMILES	PI5P4K alpha inh	JMJD2A Tudor	HP1b binding inh	L3MBTL1 inh	BAZ2B inh	G9a inh
C[C@H](NC(=O)c1ccco1)C(=O)Nc1nc(-c2ccccn2)cs1	-7	45µM*	30%	·	·	·
O=C(C1CC(=O)N(c2ccc3c(c2)OCCO3)C1)N1CCN(c2ccccc2)CC1 (centres undefined)	?	?	-17%	?	50µM*	?
CC(=O)N1CCc2cc(S(=O)(=O)NC(Cc3ccccc3)C(=O)NCc3ccccc3)ccc21 (centres undefined)	·	-1%	49%	·	·	-3%[59 µM]
Cc1cccc(CN2CCN(c3ncccn3)CC2)c1	-1	2.8µM*	?	2%	?	·
CC(C)c1ccc(OC(=O)c2cc(-c3ccccc3)on2)cc1	·	9%	166%	·	34%	35%[59 µM]
Cc1cccc(OCCCN2CCOCC2)c1C	1	25µM*	?	5%	?	·
COCCn1c(=O)c(-c2ccc(F)cc2)nc2cnc(N(C)C)nc21	·	·	·	·	·	10%[0.501 µM]
CNC(=S)N(CCc1c(C)[nH]c2ccc(C)cc12)Cc1cccs1	8	?	-4%	·	·	45µM*
O=C1C2C3C=CC(C3=C(c3ccccc3)c3ccccc3)C2C(=O)N1Cc1ccccc1 (centres undefined)	0	-18%	25%	·	-8%	40µM*
O=C1NC(c2ccccc2)=N/C1=C/c1ccco1	-5	-24%	-9%	-23%	-4%	22µM*
c1ccc2c(c1)CCN2CCN1CCc2ccccc21	-13	-29%	9%	-11%	?	3.5µM*
O=[N+]([O-])c1ccc(S(=O)(=O)Nc2nnc(C(F)(F)F)s2)cc1	4	-27%	37%	5%	-30%	45µM*
CCN(C(=O)Cn1c(SCC(=O)Nc2ccc(OC)cc2)nc2ccccc21)c1cccc(C)c1	·	-14%	24%	·	-20%	-2%[59 µM]
COc1cc(OC)cc(-c2nnc(SCc3ccc(C(=O)O)cc3)o2)c1	-18	-24%	10%	8%	5%	40µM*
CCOC(=O)c1c(C)[nH]c(C)c1S(=O)(=O)N1CCCC(C(=O)Nc2ccc(F)cc2F)C1 (centres undefined)	·	-19%	19%	·	-4%	-1%[59 µM]
Fc1ccccc1NC(=S)NNc1ncc(C(F)(F)F)cc1Cl	0	-22%	-2%	·	0%	1%[59 µM]
CCc1c(C)sc(NC(=O)c2cc(-c3ccc(OC)c(OC)c3)on2)c1C#N	0	-6%	?	8%	3%	7.9µM*
O=C(CSc1nc2ccccc2nc1Cc1ccccc1F)Nc1cccc(C(F)(F)F)c1	·	-14%	43%	·	-16%	10%[59 µM]
Cc1cc(NC(=O)CSc2nnc3c(C)cc4cc(C)c(C)cc4n23)no1	·	-13%	33%	6%	2%	14%
O=C(CN1CCN(c2ccc(O)cc2)CC1)N1CCc2ccccc21	-18	79µM*	?	·	-37%	10µM*
Cc1ccc(C)c(S(=O)(=O)N2CCN(Cc3cc4c(cc3O)OCO4)CC2)c1	2	32µM*	-30%	-30%	40µM*	1.4µM*
Cc1ccc(CC(=O)Nc2c(C(=O)N3CCN(c4ccccc4F)CC3)oc3ccccc23)cc1	·	-29%	20%	·	-30%	-50%[59 µM]
Cc1ccc(C(=O)NC(=S)Nc2ccc(N3CCOCC3)cc2)cc1C	-24	50µM*	?	-18%[11.4 µM]	20µM*	?
CCN1CCN(C(=O)Cn2c(-c3cccs3)cc3cc(Cl)ccc32)CC1	·	-19%	20%	·	-3%	-27%[59 µM]
COc1cccc([C@@H]2Nc3ccc(C(=O)O)cc3[C@@H]3C=CC[C@@H]32)c1OC	·	-4%	27%	·	-4%	?
COc1cc(NC(=O)C2CCCN(S(=O)(=O)c3ccc4c(c3)oc(=O)n4C)C2)c(C(=O)O)cc1OC (centres undefined)	·	-7%	50%	·	-3%	-2%[59 µM]
COC(=O)C1=C(C)N(Cc2ccccc2)C(=NCc2cccc(Cl)c2)N[C@H]1c1cccc(F)c1	15	-22%	3%	4%	-6%	·
